Measured values from PubChem BioAssay AID1053124 (Broad Institute, 2014).
Entries with a potency or affinity are not part of this list. Values without a mark were called inactive.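 How the source made its calls: active means cell killing whose fitted half-effect concentration is at most twice the top valid dose tested; inconclusive means flat curve with 30 to 70% killing, or a poor fit; inactive means effect in the rising direction, plus the rest.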

assay: viability loss in A549 lung cells – cell-based, ATP luminescence, cherry-pick, set 2, cytotoxicity control, dose response (AID 1053124); settings: ATP luminescence (CellTiter-Glo), 72 h; series mostly up to 26 µM; activity change, negative = cytotoxicity: at the top concentration;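 further: 0% = neutral control wells and -100% = mitoxantrone 10 µM positive control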

Compound	activity change, negative = cytotoxicity [%]
CCC(Sc1nc(N)c(NC(=O)c2ccc(OC)cc2)c(=O)[nH]1)C(=O)O (stereo not given)	-2.92
Cc1c(C=O)c2ccccn2c1C(=O)c1cccs1	3.67
Cc1cc(OC(=O)c2ccccc2Cl)ccc1N1C(=O)CCC1=O	-0.659
COc1ccc(S(=O)(=O)Cc2ccc(C(=O)N3CCN(Cc4ccccc4)CC3)o2)cc1	6.87
CCC(=O)N1C(C(=O)NCc2ccc(OC)cc2)CSC1c1ccc(OC)cc1 (stereo not given)	-4.91
CCCCN1C=C(C(=O)OC)C(c2ccccc2Cl)C(C(=O)OC)=C1	-12.4
CN1c2ccc(Cl)cc2C(=O)NC1C1CC=CCC1 (stereo not given)	-0.754
Cc1c(C(=O)NCc2ccc(Cl)c(Cl)c2)sc(=O)n1Cc1cccc(F)c1	-10.2
O=C(C1=NN(c2ccccc2)C2C(=O)N(c3ccccc3)C(=O)C12)c1ccccc1 (stereo not given)	7.8
CN(C)/C=C/C(=O)c1c(F)cccc1F	0.6
CC(C)CCN1C(=O)c2cccc3c(N)ccc(c23)C1=O	5.3
C=CCc1c(O)c(CC)cc2c(C)cc(=O)oc12	-7.59
Cc1cccn2c(=O)c3cc(C(=O)NCc4ccc(F)cc4)c(=N)n(CCCN4CCOCC4)c3nc12	-12
Cc1oc(/N=C/c2ccc(O)cc2O)c(C#N)c1C	-4.85
CC1CCN(C(=O)COc2cccc3c2CCN(Cc2ccccc2)C3=O)CC1	-1.26
O=C(O)c1ccc(N/N=C/c2ccc(-c3ccccc3Cl)o2)cc1	-2.95
CSc1ccc(Cl)c(C(=O)N2CCOc3ccccc32)c1	-2.35
CC(C)OCCCn1c(=N)c(C(N)=S)cc2c(=O)n3ccccc3nc21	-4.01
O=C(O)c1[nH]c2ccccc2c1C(c1cc(Br)ccc1O)c1c(C(=O)O)[nH]c2ccccc12	2.61
Nc1ccc(C#Cc2ccc3c(=O)c4ccccc4oc3c2)cc1	-9.82

Compound	activity change, negative = cytotoxicity [%]
CCOC(=O)c1cc2c(=O)n3ccccc3nc2n(CCCOC)c1=NC(=O)c1ccncc1	-2.23
CCOc1ccc2nc(NCCNC(=O)CC)c(C#N)cc2c1	-8.92
COCCCOc1cc(NCc2ccccc2)c2ncn(C(C)C)c2c1	1.48
CCOC(=O)C1=CN(CC2CCCO2)C=C(C(=O)OCC)C1c1ccccc1C(F)(F)F (stereo not given)	-7.49
CCCCn1nc(NC(=O)c2cccs2)c2cc3cc(OC)ccc3nc21	-4.77
CC1CCCCC1NC(=O)CN1C(=O)c2cccc(N)c2C1=O (stereo not given)	-6.1
Cc1cc(-c2nc3cccnc3s2)ccc1NS(=O)(=O)c1cccs1	-1.77
NC(=O)c1cc([N+](=O)[O-])ccc1NCc1cccnc1	3.95
CCCOc1ccccc1/C=C1\SC(N)=NC1=O	-8.93
O=c1[nH]c(Nc2ccccc2Cl)cc2ccccc12	-5.32
O=C(CCCN1C(=O)CSc2ncccc21)N1CCN(Cc2ccccc2)CC1	-2.8
COc1ccc(C2CC(c3cccs3)=NN2c2nc(C)c(C(C)=O)s2)cc1OC (stereo not given)	-26.6
CC(=O)c1cc2ccc(O)cc2oc1=O	2.12
Cc1ccc(O)c(NC(=S)NC(=O)COc2ccc(Br)cc2)c1	-1.55
CCN(c1ccccc1)S(=O)(=O)c1ccc(OC)c(NC(=O)CN(C)C)c1	-8.81
COc1cc(/C=C(\C#N)C(=O)NC(C)C)cc(Cl)c1O	-7.73
COc1ccccc1OCc1ccc(C(=O)N(C)c2ccccc2)o1	-0.768
CCN(CC)CCNC(=O)c1sc2nc(-c3ccccc3)cn2c1C	-4.09
Cc1cccn2c(=O)c3cc(C(=O)NC(C)c4ccccc4)c(=N)n(CCCn4ccnc4)c3nc12 (stereo not given)	-9.79
CC(C)C(=O)Nc1sc2c(c1C(N)=O)CCN(Cc1ccccc1)C2	-5.15
